From PubChem BioAssay (Tox21) come the findings set out here.

A number with no mark means an inactive call. Results filed as inconclusive are left out. The source made the active and inactive calls. Unless noted, calls come from the whole dose curve.

Assay [1] can be described thus: Nuclear factor erythroid 2-related factor 2/antioxidant responsive element (Nrf2/ARE) small molecule agonists: qHTS cell viability counter screen in human keratinocytes (AID 1919968; active = well fitted curve in the direction sought with a large enough effect in the repeat runs; an effect the other way counts as inactive or inconclusive; note: nearly all actives have a fitted effect of over 55% in size). In short, it runs like this: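 Cytotoxicity was multiplexed with the Nrf2/ARE luciferase assay in the same wells. Stably transfected HaCaT keratinocytes were treated with test compounds for 23 h at 37 C. Cell viability was then measured by CellTiter-Fluor fluorescence.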
On the technique in general: qHTS replaces the single test concentration by a dilution series.

The nature of assay [2]: Nuclear factor erythroid 2-related factor 2/antioxidant responsive element (Nrf2/ARE) small molecule agonists: luciferase reporter gene qHTS assay in human keratinocytes (AID 1919969). Note: nearly all actives have a fitted effect of over 35% in size. Note: potency is the fitted concentration of half-maximal effect.
The target of assay [3] is Gonadotropin-releasing hormone receptor (Homo sapiens) (UniProt P30968). The assay is described as follows: Human gonadotropin-releasing hormone receptor (GnRHR) small molecule agonists, calcium flux assay in GnRHR-HEK293 cells (AID 1920063). Note: nearly all actives have a fitted effect of over 35% in size. Note: potency is the fitted concentration of half-maximal effect. In short, it runs like this:
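Agonist activity was measured as intracellular calcium flux in HEK293 cells engineered to stably express human GnRHR. After dye loading for 1 hour at 37 C, compounds in DMSO were added and fluorescence was followed for 3 minutes.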
(In general: A change in cytosolic calcium serves as a functional read-out for many receptors and channels.)

Assay [4] addresses KiSS-1 receptor (Homo sapiens) (UniProt Q969F8). Nature of the assay: Human kisspeptin (KISS1R) small molecule agonists, calcium flux assay in KISS1R-HEK293 cells (AID 1920064; active = well fitted curve in the direction sought with a large enough effect in the repeat runs; an effect the other way counts as inactive or inconclusive). In short, it runs like this: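 Agonist activity is monitored as intracellular calcium rise in engineered HEK293 cells carrying human KISS1R. Cells are dye-loaded for 1 h at 37 C before compound addition, and fluorescence is recorded for 3 min.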

Assay [5] is described as follows: G protein-coupled receptor (GPCR) small molecule agonists, calcium flux assay: HEK293 wild type cell line counter screen (AID 1920065). The method, boiled down:
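Seed cells, incubate 18 h (37 C, 5% CO2); add calcium dye, 1 h at 37 C; pin-transfer compounds, ATP control or DMSO; read fluorescence 480/540 nm each second for 3 min.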

Assay [6] is described as follows: p53 small molecule agonists, cell-based qHTS assay with rat liver microsomes (AID 1963578). In short, it runs like this: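 Quantitative HTS of the Tox21 10K library: p53RE-bla cells, rat liver microsomes plus NADPH at 0.5 mg/mL final each, 16 h at 37 C, beta-lactamase fluorescence detection.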
Assay [7] in a line: p53 small molecule agonists, cell-based qHTS assay with rat liver microsomes: qHTS cell viability counter screen (AID 1963580). Note: nearly all actives have a fitted effect of over 45% in size. In short, it runs like this:
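Luminescent ATP readout (CellTiter-Glo, 30 min at room temperature) reports viability of p53RE-bla HCT-116 cells after 16 h at 37 C with test compounds under metabolic activation by rat liver microsomes and NADPH at 0.5 mg/mL final each.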

A short description of assay [8]: p53 small molecule agonists, cell-based qHTS assay: qHTS cell viability counter screen (AID 1963581). Note: nearly all actives have a fitted effect of over 45% in size. In short, it runs like this: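 Viability was counter-screened in parallel with the p53 agonist reporter by measuring intracellular ATP luminescence in the same HCT-116 p53RE-bla wells after 16 h compound treatment at 37 C.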
Assay [9] deals with 5-hydroxytryptamine receptor 2A (Homo sapiens) (UniProt P28223). The assay is described as follows: 5-hydroxytryptamine receptor 2A (HTR2A) small molecule agonists, cell-based qHTS assay (AID 1963587). Note: nearly all actives have a fitted effect of over 30% in size. In short, it runs like this: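 HTR2A-CHO cells, plated 18 h at 37 C/5% CO2, dye-loaded 1 h at 37 C; compounds in DMSO added by pin tool (agonist mode). Intracellular calcium flux read as kinetic fluorescence on FDSS over 2 min at 1 s intervals.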

Assay [10] concerns the target Muscarinic acetylcholine receptor M1 (Homo sapiens) (UniProt P11229). Nature of the assay: Cholinergic receptor muscarinic 1 (CHRM1) small molecule antagonists, cell-based qHTS assay (AID 1963588). Note: nearly all actives have a fitted effect of over 40% in size. The method, boiled down:
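Compounds were tested at 15 concentrations in three independent runs. Dye-loaded CHRM1-CHO cells were exposed 5 min at room temperature before stimulation by acetylcholine added at 50nM. Intracellular calcium was read kinetically on FDSS for 3 min.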

The target in assay [11] is D(2) dopamine receptor (Homo sapiens) (UniProt P14416). Nature of the assay: Dopamine D2 receptor (DRD2) small molecule agonists, cell-based qHTS assay (AID 1963594). Note: nearly all actives have a fitted effect of over 35% in size. The method, boiled down: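 HEK293 cells stably expressing DRD2 were cultured 24 h at 37 C, then given Ro20-1724 (0.1 mM final) and compounds for 10 min at room temperature. NKH477 (200nM) was then added for 30 min. cAMP was read by HTRF.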

The target is the same in assay [12]. Nature of the assay: Dopamine D2 receptor (DRD2) small molecule antagonists, cell-based qHTS assay (AID 1963595; active = well fitted inhibition curve with a large enough effect in the signal ratio in the repeat runs, with a control signal flat; the % refers to the signal ratio). The method, boiled down: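 Cells were plated and grown for 24 h at 37 °C. Ro20-1724 (0.1 mM final) went in first, then compound for 10 min. NKH477 (200 nM) with quinpirole (12 nM) followed for 30 min at RT, then HTRF detection reagents for 1 h.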

The nature of assay [13]: p53 small molecule agonists, cell-based qHTS assay with human liver microsomes: qHTS cell viability counter screen (AID 1963579). Note: nearly all actives have a fitted effect of over 45% in size. The method, boiled down:
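Viability of p53RE-bla cells is measured as CellTiter-Glo luminescence following a 16 h, 37 C incubation with compound, liver microsomes from human donors and NADPH.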

The target of assay [14] is 5-hydroxytryptamine receptor 2A (Homo sapiens) (UniProt P28223). Nature of the assay: 5-hydroxytryptamine receptor 2A (HTR2A) small molecule antagonists, cell-based qHTS assay (AID 1963586). Note: nearly all actives have a fitted effect of over 45% in size. The method, boiled down: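 CHO cells stably expressing human HTR2A were plated for 18 h at 37 C, then loaded with calcium dye for 1 h. Compounds were preincubated 5 min at room temperature before DOI (4 nM solution) was added. Kinetic fluorescence was read for 3 min.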

The target in assay [15] is Muscarinic acetylcholine receptor M1 (Homo sapiens) (UniProt P11229). The assay is described as follows: Cholinergic receptor muscarinic 1 (CHRM1) small molecule agonists, cell-based qHTS assay (AID 1963589). Note: nearly all actives have a fitted effect of over 35% in size. The method, boiled down:
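Cells were plated and incubated 18 h at 37 C/5% CO2, loaded with calcium dye for 1 h at 37 C, then treated with compounds in DMSO. Fluorescence was recorded kinetically at 1 sec intervals.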

The nature of assay [16]: cAMP Responsive Elements (CRE) small molecule agonists, cell-based qHTS assay (AID 1963590). The method, boiled down:
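Cells carrying a CRE-driven beta-lactamase reporter (HEK 293T) are seeded, incubated overnight (18 h), and treated with test compounds for 3 h at 37 C; reporter activity is then detected with a FRET substrate after 2 h at room temperature.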

Assay [17] in a line: cAMP Responsive Elements (CRE) small molecule antagonists, cell-based qHTS assay (AID 1963591; active = well fitted inhibition curve with a large enough effect in the signal ratio in the repeat runs, not every such curve was filed as active; the % refers to the signal ratio). In short, it runs like this: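 Cells (CRE-bla HEK 293T, DMEM with 10% dialyzed FBS and 25 mM HEPES) are seeded and incubated 18 h. Compounds are added with NKH477 agonist at 0.25 uM final for 3 h, then FRET substrate for 2 h.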
The target in assay [18] is Beta-2 adrenergic receptor (Homo sapiens) (UniProt P07550). The assay is described as follows: Adrenergic beta2 receptor (ADRB2) small molecule antagonists, cell-based qHTS assay (AID 1963592). Note: series mostly up to about 92 µM; nearly all actives have a fitted effect of over 50% in size. The method, boiled down: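 Assay format: CHO-ADRB2 cells, 18-20hr seeding at 37C/5% CO2, then compound plus 1nM isoproterenol agonist mix for 0.5hr RT. Homogeneous time-resolved fluorescence cAMP detection after 1hr, expressed as 665/615 nm ratio.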

Assay [19] shares this target. The assay is described as follows: Adrenergic beta2 receptor (ADRB2) small molecule agonists, cell-based qHTS assay (AID 1963593).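 Note: CHO cells stably overexpressing human ADRB2.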 In short, it runs like this:
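CHO cells stably over-expressing ADRB2 were plated overnight at 37C, then dosed with compounds plus a stimulation mix containing 100uM IBMX and 25uM Ro-20-1724 for 0.5hr at room temperature. cAMP was measured by HTRF competition, 1hr.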

The nature of assay [20]: p53 small molecule agonists, cell-based qHTS assay (AID 1963582; active = well fitted activation curve with a large enough effect in the signal ratio in the repeat runs, not every such curve was filed as active; the % refers to the signal ratio). The method, boiled down:
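Cells carrying a p53-responsive bla reporter are treated with test compounds for 16 h at 37 C; beta-lactamase activity is then detected with LiveBLAzer B/G FRET substrate after 2 h at room temperature.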

Sequence of Beta-2 adrenergic receptor (Homo sapiens) (P07550 whole entry, looked up): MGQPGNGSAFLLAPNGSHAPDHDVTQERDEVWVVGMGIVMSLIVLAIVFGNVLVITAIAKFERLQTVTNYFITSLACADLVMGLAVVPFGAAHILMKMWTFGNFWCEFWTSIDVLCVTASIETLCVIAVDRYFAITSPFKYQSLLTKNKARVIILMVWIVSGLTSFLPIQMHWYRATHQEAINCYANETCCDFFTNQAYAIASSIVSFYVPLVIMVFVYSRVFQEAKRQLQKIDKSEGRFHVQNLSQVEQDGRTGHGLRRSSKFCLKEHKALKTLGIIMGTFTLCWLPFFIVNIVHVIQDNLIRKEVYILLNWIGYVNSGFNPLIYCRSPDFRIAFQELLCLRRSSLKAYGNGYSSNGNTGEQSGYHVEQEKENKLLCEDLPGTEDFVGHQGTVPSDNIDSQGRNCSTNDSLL
Sequence of 5-hydroxytryptamine receptor 2A (Homo sapiens) (P28223 whole entry, looked up): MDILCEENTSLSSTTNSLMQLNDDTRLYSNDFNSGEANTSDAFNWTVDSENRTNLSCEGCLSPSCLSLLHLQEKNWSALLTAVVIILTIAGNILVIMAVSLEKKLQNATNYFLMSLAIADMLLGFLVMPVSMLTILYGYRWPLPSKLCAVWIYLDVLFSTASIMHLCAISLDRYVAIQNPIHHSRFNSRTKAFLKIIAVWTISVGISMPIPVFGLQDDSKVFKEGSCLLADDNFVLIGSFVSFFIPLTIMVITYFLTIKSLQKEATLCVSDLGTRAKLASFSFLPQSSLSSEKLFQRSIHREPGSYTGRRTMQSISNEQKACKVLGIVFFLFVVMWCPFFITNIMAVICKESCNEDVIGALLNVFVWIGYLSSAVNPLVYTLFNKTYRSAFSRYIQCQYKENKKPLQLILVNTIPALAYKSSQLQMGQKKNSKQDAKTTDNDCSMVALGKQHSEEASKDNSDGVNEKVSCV
Sequence of D(2) dopamine receptor (Homo sapiens) (P14416 whole entry, looked up): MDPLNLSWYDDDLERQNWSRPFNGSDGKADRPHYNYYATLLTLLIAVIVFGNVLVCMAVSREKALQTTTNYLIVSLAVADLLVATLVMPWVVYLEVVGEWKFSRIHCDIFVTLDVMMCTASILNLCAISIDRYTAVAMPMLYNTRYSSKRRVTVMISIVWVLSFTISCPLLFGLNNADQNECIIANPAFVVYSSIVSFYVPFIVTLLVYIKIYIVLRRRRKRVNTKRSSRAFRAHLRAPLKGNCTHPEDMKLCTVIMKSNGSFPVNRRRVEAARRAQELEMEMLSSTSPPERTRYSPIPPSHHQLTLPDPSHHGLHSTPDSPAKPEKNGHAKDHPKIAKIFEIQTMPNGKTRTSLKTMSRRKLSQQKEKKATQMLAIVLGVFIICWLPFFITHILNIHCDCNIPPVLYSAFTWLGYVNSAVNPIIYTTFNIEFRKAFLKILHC
Sequence of Gonadotropin-releasing hormone receptor (Homo sapiens) (P30968 whole entry, looked up): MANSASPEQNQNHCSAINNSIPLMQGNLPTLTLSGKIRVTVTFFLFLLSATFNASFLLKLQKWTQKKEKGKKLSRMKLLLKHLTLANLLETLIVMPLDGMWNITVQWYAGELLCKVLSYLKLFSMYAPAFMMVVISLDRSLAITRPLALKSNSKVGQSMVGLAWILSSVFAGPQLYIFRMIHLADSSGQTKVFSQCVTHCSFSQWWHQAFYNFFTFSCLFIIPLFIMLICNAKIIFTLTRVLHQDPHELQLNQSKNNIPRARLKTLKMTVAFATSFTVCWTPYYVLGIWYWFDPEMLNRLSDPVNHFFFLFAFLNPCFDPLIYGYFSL
Sequence of Muscarinic acetylcholine receptor M1 (Homo sapiens) (P11229 whole entry, looked up): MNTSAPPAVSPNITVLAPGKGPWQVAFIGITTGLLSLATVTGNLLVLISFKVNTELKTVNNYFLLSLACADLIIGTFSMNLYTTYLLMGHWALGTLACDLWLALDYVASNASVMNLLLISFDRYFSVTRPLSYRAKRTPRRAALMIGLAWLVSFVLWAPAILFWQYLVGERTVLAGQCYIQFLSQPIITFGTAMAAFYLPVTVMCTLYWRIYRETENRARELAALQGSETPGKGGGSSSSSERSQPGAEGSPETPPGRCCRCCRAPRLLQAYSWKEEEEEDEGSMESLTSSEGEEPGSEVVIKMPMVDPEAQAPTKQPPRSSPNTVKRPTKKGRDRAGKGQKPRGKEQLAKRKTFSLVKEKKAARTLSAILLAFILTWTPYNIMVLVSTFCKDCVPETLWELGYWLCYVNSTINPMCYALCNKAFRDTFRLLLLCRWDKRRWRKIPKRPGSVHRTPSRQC
Sequence of KiSS-1 receptor (Homo sapiens) (Q969F8 whole entry, looked up): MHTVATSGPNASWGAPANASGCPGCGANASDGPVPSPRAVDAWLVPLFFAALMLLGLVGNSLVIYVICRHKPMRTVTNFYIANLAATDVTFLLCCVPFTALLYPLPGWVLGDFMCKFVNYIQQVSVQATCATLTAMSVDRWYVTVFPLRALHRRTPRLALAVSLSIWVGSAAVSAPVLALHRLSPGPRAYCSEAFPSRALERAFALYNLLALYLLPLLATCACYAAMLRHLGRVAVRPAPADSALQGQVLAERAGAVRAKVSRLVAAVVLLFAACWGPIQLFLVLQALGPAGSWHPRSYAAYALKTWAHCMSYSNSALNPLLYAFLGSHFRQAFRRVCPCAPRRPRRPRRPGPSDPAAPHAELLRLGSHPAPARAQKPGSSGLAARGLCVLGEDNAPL

As to `CC1=Nc2ccc3ccccc3c2C1(C)C`, the Potency entry in assay [1], in assay [4], in assay [5], in assay [6], in assay [7] and in [8] was “inactive” each time. Further, the Potency result in [9], in assay [10], in [11] and in assay [12] was “inactive” each time. Besides, the Potency was 68.6 µM (active) in [2] and 38.9 µM (active) in [3].
As for `CC(C)(C)CCCCCCOC(=O)c1ccccc1C(=O)OCCCCCCC(C)(C)C`, the Potency entry in assay [1], in assay [2], in assay [3], in assay [4], in assay [5] and in assay [13] was “inactive” in each case. Also, the Potency result in assay [7], in assay [8], in assay [14], in assay [9], in assay [10] and in [15] was “inactive” throughout. Further, the Potency result in assay [16], in [17], in [18], in assay [19] and in [11] was “inactive” throughout.
In the case of `CC1=CC(C)C(C=O)C(C)C1` (centres undefined), the Potency result in [1], in assay [2], in assay [3], in [4], in [5] and in [6] was “inactive” each time. For the same compound, the Potency entry in assay [7], in assay [20], in assay [14], in assay [9], in [10] and in assay [15] was “inactive” throughout. The Potency entry in assay [16], in [17], in [18], in assay [19], in assay [11] and in assay [12] was “inactive” each time.
`CC1=CC=C(C(C)C)CC1`: the Potency result in [1], in assay [2], in assay [3], in assay [4], in assay [5] and in assay [13] was “inactive” throughout. Also, the Potency result in [7], in assay [8], in assay [20], in [14], in assay [9] and in assay [10] was “inactive” in each case. The Potency result in assay [15], in [16], in [17], in assay [11] and in [12] was “inactive” each time.
With `CC1=NN(c2cccc(S(=O)(=O)O)c2)C(=O)C1`, the Potency entry in assay [1], in assay [2], in assay [3], in [4], in assay [5] and in assay [13] was “inactive” in each case. For the same compound, the Potency result in [7], in assay [8], in assay [14], in [9], in assay [10] and in [15] was “inactive” each time. Moreover, the Potency result in assay [16], in assay [17], in assay [18], in assay [19], in assay [11] and in [12] was “inactive” each time.
In the case of `CCc1ccccc1`, the Potency entry in assay [1], in assay [2], in assay [3], in assay [4], in [5] and in assay [13] was “inactive” throughout. The Potency entry in [7], in assay [8], in assay [14], in assay [9], in assay [10] and in assay [15] was “inactive” in each case. The Potency entry in [16], in assay [17], in [18], in assay [19], in assay [11] and in [12] was “inactive” throughout.
For `SC1CCCC1`, the Potency result in assay [1], in [2], in assay [3], in assay [4], in [5] and in assay [13] was “inactive” throughout. Also, the Potency entry in assay [7], in assay [8], in assay [14], in assay [9], in assay [10] and in [15] was “inactive” throughout. Also, the Potency entry in assay [16], in [17], in assay [18], in assay [19] and in assay [11] was “inactive” each time.
For `CC(C)c1ccccc1C(C)C`, the Potency result in assay [1], in assay [2], in [3], in assay [4], in assay [5] and in assay [13] was “inactive” throughout. For the same compound, the Potency result in assay [7], in assay [8], in assay [20], in assay [14], in assay [9] and in assay [15] was “inactive” throughout. For the same compound, the Potency entry in assay [17], in assay [18], in [19], in assay [11] and in [12] was “inactive” throughout.
